The record followed here is PubChem BioAssay (NCATS).

SMILES strings stand for the structures. Records with an inconclusive call do not appear. Active and inactive are the calls of the source. The call rests on the fitted dose curve; in most records, active means well fitted cell-killing curve with a large enough effect; inconclusive means small, poorly fitted or top-dose-only effect, or effect the other way; inactive means no such curve, though single readings can be large or run the other way.
Potency means the concentration at half of the fitted maximal effect.

This experiment can be described thus: Quantitative High-Throughput drug screen in 47 multiple myeloma cell lines against the NCATS MIPE library collection: INA6_PLB cell viability assay (AID 1918965; further: nearly all actives have a fitted effect of over 55% in size). The note with it: INA6 myeloma viability, CellTiter-Glo ATP luminescence, 48 h; series mostly up to 45.8 µM; viability (% of control): at the top concentration. An excerpt: PI: Beverly A. Mock Ph.D.
Laboratory of Cancer Biology and Genetics,
Center for Cancer Research, National Cancer Institute,
National Institute of Health, Bethesda, Maryland
Drug resistance and disease progression are common in multiple myeloma (MM) patients, underscoring the need for new therapeutic combinations. […] We hypothesized that effective combinations would reduce MYC expression and enhance p16 activity. […] These preclinical data identify potentially useful drug combinations for evaluation in drug-resistant MM and reveal potential mechanisms of combined drug sensitivity.
Described herein is the primary MIPE qHTS used to cherrypick compounds. Validated compounds were then further tested for potential synergistic activiy.
[1] Peat TJ, Gaikwad SM, Dubois W, Gyabaah-Kessie N, Zhang S, Gorjifard S, Phyo Z, Andres M, Hughitt VK, Simpson RM, Miller MA, Girvin AT, Taylor A, Williams D, D'Antonio N, Zhang Y, Rajagopalan A, Flietner E, Wilson K, Zhang X, Shinn P, Klumpp-Thomas C, McKnight C, Itkin Z, Chen L, Kazandijian D, Zhang J, Michalowski AM, Simmons JK, Keats J, Thomas CJ, Mock BA. Drug combinations identified by high-throughput screening promote cell cycle transition and upregulate Smad pathways in myeloma. Cancer Lett. 2023 Aug 1;568:216284. doi: 10.1016/j.canlet.2023.216284. Epub 2023 Jun 24. PMID: 37356470; PMCID: PMC10408729.
SEQUENCE No. (e.g., 1, 2, 3, etc.); […] (e.g., Cells, Incubation, Reagent, etc.); VALUE and DESCRIPTION.
1; Cells; 5 uL; white, solid bottom 1536-well Greiner assay plate.
2; Compounds; 23 nL; Kalypsis pin tool (Wako USA) equipped with a 1536-well pin head to transfer to the assay plates.
3; Incubation; 48 hours; 37C incubation.
4; Reagent;5uL; CellTiter Glo (Promega).
5; Detector; 425V; Luminescence; Viewlux PerkinElmer.
NOTES (numbers refer to Sequence numbers above)
1. The cell-based screening methods employed in this study were like those previously published. Briefly, the corresponding myeloma cell lines were screened in 1,536-well plates with 500 cells, 5-uL per well for inhibition of cell viability (assessed by measuring ATP levels with CellTiterGlo).
2. NCATS MIPE 4.0 library of approved and investigational drugs were added using the Kalypsis pin tool. Wells treated with DMSO only for 100% viability and media only wells for 0% viability were used as controls.
3. The assay plates were covered and incubated for 48 hours in a 37C, 5% CO2 incubator with controlled humidity.
4. After 48 hours, CellTilter-GloTM luminescent substrate mix (Promega) reagent was added to the assay plate and plates we incubated for 5 min at room temperature.
5. Signal was measured as median relative luminescence units on a ViewLux (PerkinElmer) multiplate reader.
[1] Heske CM, Davis MI, Baumgart JT, Wilson K, Gormally MV, Chen L, Zhang X, Ceribelli M, Duveau DY, Guha R, Ferrer M, Arnaldez FI, Ji J, Tran HL, Zhang Y, Mendoza A, Helman LJ, Thomas CJ. Matrix Screen Identifies Synergistic Combination of PARP Inhibitors and Nicotinamide Phosphoribosyltransferase (NAMPT) Inhibitors in Ewing Sarcoma. Clin Cancer Res. 2017 Dec 1;23(23):7301-7311. doi: 10.1158/1078-0432.CCR-17-1121. Epub 2017 Sep 12. PMID: 28899971; PMCID: PMC6636827.
As for `CC(NCc1ccc2c(c1)nc(NC(=O)c1ccc(-c3cn[nH]c3)s1)n2CC(C)(C)O)C(C)(C)C` (stereo not given), the Potency is 83.3 nM (active).

Take `NC(=O)c1c(OCc2c(F)cc(Br)cc2F)nsc1NC(=O)NCCCCN1CCCC1`: the Potency is 18700 nM (active). On the same count and under the same terms, the result for `CC=C1NC(=O)[C@H]2CSSCCC=C[C@H](CC(=O)N[C@H](C(C)C)C(=O)N2)OC(=O)[C@H](C(C)C)NC1=O` reads 13.2 nM (active). The same measure, in the same setting: under `Cc1nc2ccc(CN(C)c3ccc(C(=O)N[C@@H](CCC(=O)O)C(=O)O)s3)cc2c(=O)[nH]1` stands 41.8 nM (active); under `COC(=O)Nc1nc2ccc(C(=O)c3ccc(F)cc3)cc2[nH]1`, 418 nM (active); under `CCN1CCN(Cc2ccc(-c3cc4c(N[C@H](C)c5ccccc5)ncnc4[nH]3)cc2)CC1`, 418 nM (active). Same read-out and setting: the result for `COc1cc2c(NC3CCN(C(C)C)CC3)nc(C3CCCCC3)nc2cc1OCCCN1CCCC1` reads 3720 nM (active). Turning to `CC(C)c1ccccc1Cc1cc(C(=O)Nc2ccc(S(=O)(=O)c3ccccc3C(C)(C)C)cc2)c(O)c(O)c1O`, the Potency was 5260 nM (active). On the same count and under the same terms, the result for `Cc1ccc(NC(=O)C2(c3ccc4c(c3)OC(F)(F)O4)CC2)nc1-c1cccc(C(=O)O)c1` reads 29.6 nM (active); that for `COc1cc2ncn(-c3cc(OCc4ccccc4C(F)(F)F)c(C(N)=O)s3)c2cc1OC`, 1180 nM (active); that for `COc1ccc(F)c(F)c1C(=O)c1cnc(NC2CCN(S(C)(=O)=O)CC2)nc1N`, 1320 nM (active). Same read-out and setting: the result for `Cc1c(Cn2c(C)nc3c(C(=O)O)cc(N4CCOCC4)cc32)cccc1C(F)(F)F` reads 16600 nM (active).

In the case of `Nc1ccn([C@@H]2O[C@H](CO)[C@H](O)C2(F)F)c(=O)n1`, the Potency is 52.6 nM (active). Consider `O=C(CCCCCCNC(=O)c1cnc(N(c2ccccc2)c2ccccc2)nc1)NO`, for which the Potency is 2640 nM (active). For the molecule `CCC(=C(c1ccccc1)c1ccc(OCCN(C)C)cc1)c1ccccc1`, the Potency was 16600 nM (active). Turning to `C=CCn1c(=O)c2cnc(Nc3ccc(N4CCN(C)CC4)cc3)nc2n1-c1cccc(C(C)(C)O)n1`, the Potency is 526 nM (active). On the same count and under the same terms, the result for `NC1(Cc2ccc(Cl)cc2)CCN(c2ncnc3[nH]ccc23)CC1` reads 3720 nM (active).

As for `CC(=O)c1c(C)c2cnc(Nc3ccc(N4CCNCC4)cn3)nc2n(C2CCCC2)c1=O`, the Potency is 18700 nM (active). The same measure, in the same setting: the result for `CN1CCN(c2ccc3nc(-c4c(N)c5c(F)cccc5[nH]c4=O)[nH]c3c2)CC1` reads 1320 nM (active). Same read-out and setting: under `Cc1cc(Nc2cc(N3CCN(C)CC3)nc(Sc3ccc(NC(=O)C4CC4)cc3)n2)n[nH]1` stands 16600 nM (active); under `O=C(C=Cc1cccc(S(=O)(=O)Nc2ccccc2)c1)NO`, 762 nM (active). The same measure, in the same setting: under `Cn1cc(-c2[nH]c3cc(NC(=O)[C@H](N)C4CCCCC4)cc4c3c2C=NNC4=O)cn1` stands 209 nM (active). Turning to `CCCCCN(CCC12CC3CC(CC(C3)C1)C2)C(=O)NCCCc1ccncc1`, the Potency is 16600 nM (active). As for `CN1c2cc(O)c(N=NC(N)=O)cc2CC1S(=O)(=O)O` (stereo not given), the “viability (% of control)” value was 152% (inactive). On to `CN1CC[C@@H](c2c(O)cc(O)c3c(=O)cc(-c4ccccc4Cl)oc23)[C@@H](O)C1`, for which the Potency is 41.8 nM (active).

Consider `C[C@]1(CO)CN(c2cc(C(=O)Nc3ccc4c(c3)-c3c(c(C(N)=O)nn3-c3ccc(F)cc3)CC4)c(Cl)cn2)C[C@@]1(C)CO`, for which the Potency was 2640 nM (active).

Regarding `O=C(O)C1(Cc2cccc(Nc3nccs3)n2)CCC(Oc2cccc(Cl)c2F)CC1` (stereo not given), the Potency was 235 nM (active). On the same count and under the same terms, under `COc1cc(C(=O)NS(=O)(=O)c2ccccc2C)ccc1Cc1cn(C)c2ccc(NC(=O)OC3CCCC3)cc12` stands 10500 nM (active). Same read-out and setting: under `Cc1ccc2nc(NC(=O)CSc3nc4c(c(=O)n3-c3ccccc3)SCC4)sc2c1` stands 8330 nM (active); under `CC(C)(C)OC(=O)Nc1ccc(-c2cc(C(=O)NCCCCCCC(=O)NO)no2)cc1`, 469 nM (active).

`Cc1cnc(Nc2ccc(F)cc2Cl)nc1-c1c[nH]c(C(=O)N[C@H](CO)c2cccc(Cl)c2)c1`: the Potency was 9350 nM (active). Still for that read-out and setting: the result for `CC(C)c1cc(C(=O)N2Cc3ccc(CN4CCN(C)CC4)cc3C2)c(O)cc1O` reads 118 nM (active); that for `COc1cc(C(C)C)c2c(c1)S(=O)(=O)N(COc1cc(=O)n3cccc(OCCN4CCCCC4)c3n1)C2=O`, 13200 nM (active); that for `COC(=O)[C@]12CCC(C)(C)C[C@@H]1[C@@H]1C(=O)C=C3[C@@]4(C)C=C(C#N)C(=O)C(C)(C)[C@@H]4CC[C@@]3(C)[C@]1(C)CC2`, 59 nM (active). Still for that read-out and setting: the result for `CC1(C)OC2=C(C(=O)c3ccccc3C2=O)[C@H](NCc2ccccc2)[C@H]1O` reads 2090 nM (active); that for `CCN(CC)CCNC(=O)c1ccc2nc(-c3ccccc3)c(-c3ccc(CN4CCC(n5c(=O)[nH]c6ccccc65)CC4)cc3)nc2c1`, 296 nM (active). Same read-out and setting: the result for `CC(C)(C)NC(=O)[C@H]1CN(Cc2cccnc2)CCN1C[C@@H](O)C[C@@H](Cc1ccccc1)C(=O)N[C@H]1c2ccccc2C[C@H]1O` reads 20900 nM (active); that for `COc1cc(Nc2ncc(F)c(Nc3ccc4c(n3)N(COP(=O)(O)O)C(=O)C(C)(C)O4)n2)cc(OC)c1OC`, 833 nM (active). With `CC(C)c1cnn2c(NCc3ccccc3)cc(N[C@@H](CO)[C@H](O)CO)nc12`, the Potency is 166 nM (active).

With `CN1CCN(c2cc(C(=O)Nc3ccc4c(c3)-c3c(c(C(N)=O)nn3-c3ccc(F)cc3)CC4)c(Cl)cn2)CC1`, the Potency is 1050 nM (active).
